From PubChem BioAssay AID651644 (National Center for Advancing Translational Sciences (NCATS), 2012)
Out of some 360,000 compounds screened, about 750 (0.21%) were called active. Roughly 2% stayed inconclusive and do not appear here. The entries come from a sample that favours actives as a whole. Values without a mark were called inactive. The call rests on the fitted dose curve; in most records, active means well fitted falling curve with a large enough effect; inconclusive means small, poorly fitted or top-dose-only effect; inactive means no such curve, though single readings can be large or run the other way.

test: qHTS Assay for Inhibitors of the HIV-1 protein Vpr; further: nearly all actives have a fitted effect of over 50% in size; settings: S. pombe RE007 Vpr strain, BacTiter-Glo ATP luminescence, 24 h; series mostly up to 92.2 µM; activity change, negative = less growth: at the top concentration
Excerpt: Human immunodeficiency virus type 1 (HIV-1), the causative agent of AIDS, contains a protein called viral protein R (Vpr) that plays an important role in the viral life cycle and the pathogenesis of HIV-1.
These Vpr specific activities include cytoplasmic-nuclear shuttling, induction of cell cycle G2 arrest and cell killing. The cytoplasmic-nuclear shuttling is believed to participate in nuclear transport of the proviral integration complex (PIC). The cell cycle G2 arrest induced by Vpr is thought to suppress human immune functions by preventing T cell clonal expansion and to provide an optimized cellular environment for maximal levels of viral replication. In addition, Vpr induces apoptosis, which may contribute to the depletion of CD4 T cells in HIV-infected patients. Since the Vpr-specific activities have been linked to such clinical manifestation of AIDS as activation of viral replication, suppression of host immune responses and depletion of CD4+ T-lymphocytes, identification of new molecular probes that can inhibit the Vpr activities could potentially provide a new approach to reduce Vpr-mediated detrimental effects in HIV-infected patients, and thus prolong patient's lives. Currently, there are no anti-Vpr drugs.
A fission yeast (Schizosaccharomyces pombe) model system for the Vpr studies has been developed which measures HIV-1 Vpr-induced cell death. This assay will be used for to screen the NIH Molecular Libraries Small Molecule Repository (MLSMR) identify small molecule HIV-1 Vpr inhibitors.
NIH Chemical Genomics Center [NCGC]
NIH Molecular Libraries Probe Centers Network [MLPCN]
Assay Submitter (PI): Richard Zhao, University of Maryland
The fission yeast RE007 strain was used, which carries a single integrated copy of HIV-1 vpr gene in the yeast chromosome. The starting culture was frozen stock 100ul of yeast RE007 in 150ml of *PMG+AL medium, Incubation in 30 degree plus 99% humidity for 18 hours. Next day dispensed 2.5ul of PMG+AL medium in each well to 1536 well white solid plate, then 23nL compound were delivered to each well using a pin tool. Check OD for overnight culture and add cell density at 0.01 for each well, incubation in 30 degree plus 99% humidity for 24 hours. After add 5 ul of *BacTiter/Glo detect reagent to each well at room temperature for 5 minutes then to red out results with Viewlux CCD camera.
On the % scale 0 is the no-effect control and ±100 the full control effect.

SMILES	activity change, negative = less growth	Potency
O=C(NC1=CC(=O)c2ccccc2C1=O)c1ccccc1		12.6 µM (active)
COc1ccc(-c2csc3nc(-c4ccccc4F)oc(=O)c23)cc1OC	26.5%	
Cn1c(=O)cc(OCCCC(=O)N2CCN(c3ccccn3)CC2)c2ccccc21	8.93%	
Cc1ccc(C)c(-n2cc(CN3CCN(C(=O)c4ncn[nH]4)CC3)c(-c3ccccc3)n2)c1	2.12%	
O=C(NC(c1ccc(-c2ccccc2)cc1)c1cnccn1)C1CCN(CCOc2ccc(Cl)cc2Cl)CC1 (stereo unspecified)	-8.16% [at 18.4 µM]	
Oc1ccccc1CNc1ncc(Br)cc1Br		35.5 µM (active)
O=C(c1ccc(Cl)c(S(=O)(=O)N2CCCCCC2)c1)N1CCN(c2ccc(O)cc2)CC1	1.01%	
COc1cccc(NCCC(=O)c2cccc([N+](=O)[O-])c2)c1	-24.8%	
O=C(Cn1nnc2ccccc2c1=O)Nc1cc(C(F)(F)F)ccc1N1CCOCC1	1.55%	
Cc1cc(NC(=O)Cn2nc(C(F)(F)F)c3c2CCCC3)no1	-1.84%	
COc1ccc(NC(=O)c2cccc(Cl)c2)c[n+]1[O-]	-16.9%	
CN(C)c1cccc(NC(=O)c2ccc(-c3ccc(F)c(F)c3)c3ccoc23)c1	5.61% [at 18.4 µM]	
COC(=O)[C@@H]1C[C@@]2(O)[C@H](O)[C@H](O)[C@H](O)C[C@H]2N1Cc1ccc(C)s1	8.05%	
O=C(Nc1nnc(C2COc3ccccc3O2)o1)c1ccc(F)cc1 (stereo unspecified)	-17.2%	
Cc1ccc(NC(=O)[C@H](Cc2ccccc2)NC(=O)C2CCNCC2)cc1	13.7%	
CC(=O)c1ccc(N2Cc3ccccc3C2)cc1	-0.524%	
O=C(Nc1ccccc1)c1nnsc1S(=O)(=O)c1ccc(Cl)cc1		6.31 µM (active)
CCC(c1nnc(SCC(=O)NNC(=O)c2ccccc2)n1Cc1ccccc1)N(C)C (stereo unspecified)	4.7%	
CCOc1ccc(C(C(=O)NCCOC)N(CCOC)C(=O)CCC(=O)Nc2ccccn2)cc1 (stereo unspecified)	-3.53%	
Clc1ccc(-c2nc3ccccn3c2CN2CCSCC2)cc1	-29.7%	
Cc1ccc(-c2nn(-c3ccc(F)cc3)cc2C(=O)NCC(c2cccs2)N2CCOCC2)cc1 (stereo unspecified)	19.5%	
Cc1ccc(S(=O)(=O)N(CC(=O)Nc2cccnc2)c2ccc(Br)cc2)cc1	-3.78%	

SMILES	activity change, negative = less growth	Potency
COCCCNC(=O)C1CCN(c2ccc(N3CCOCC3)nn2)CC1	-8.78%	
COc1cc(/C=N/O)cc(Br)c1OCc1cccc(Cl)c1		10 µM (active)
Cc1ccc(Cl)c(NC(=O)CN(C)CC(=O)Nc2ccc(F)c(F)c2F)c1Cl	-12.7%	
CCc1ccc2oc(-c3ccc(N)cc3)nc2c1		11.2 µM (active)
CCOc1ccc(CCNC(=O)COC(=O)c2ccc(F)c(S(=O)(=O)N3CCOCC3)c2)cc1OCC	15.6%	
O=C(Nc1ccccc1F)c1ccc(Cn2cc(Br)cn2)cc1	4.37%	
COc1ccc(N2C(=O)C(CC(=O)Nc3ccccc3)N(Cc3ccc(OC)c(OC)c3)C2=O)cc1 (stereo unspecified)	6.5%	
O=P(c1ccc2c(c1)OCCO2)(N1CCOCC1)N1CCOCC1	-6%	
CCOC(=O)c1c(Cc2ccc(Cl)cc2)c[nH]c1C	-1.99%	
CC(C)Nc1ncnc2c1ncn2[C@H]1CN(Cc2ccncc2)C[C@@H](CO)O1	1.71% [at 18.4 µM]	
Cc1ccc(S(=O)(=O)N(CC(O)CN2C(=O)NC(C)(C)C2=O)c2cccc([N+](=O)[O-])c2)cc1 (stereo unspecified)	51.3%	
COc1cccc2c1CCC(NC(C)=O)C2=O (stereo unspecified)	8%	
O=C(CNCc1cccs1)Nc1cc(S(=O)(=O)N2CCCC2)ccc1Cl	12.6%	
CCn1ncc(C2=NOC(C(=O)N3CCN(c4ccccc4)CC3)C2)c1C (stereo unspecified)	-2.91%	
O=C(CCN1CCc2ccccc2C(O)(c2ccccc2)C1)c1ccc2c(c1)OCCO2 (stereo unspecified)		5.62 µM (active)
CCOc1ccc(C(=O)CCN2CCOCC2)cc1		39.8 µM (active)
CC1c2nc3ccccc3n2C(CC(=O)NCCCN2CCOCC2)C(=O)N1Cc1ccccc1 (stereo unspecified)	-6.07%	
COc1ccc(C(=O)NC2CC2)cc1OC1CCN(Cc2ccc(SC)cc2)CC1	5.43%	
Cc1ccc2c(Cl)c(C(=O)Nc3nn[nH]n3)sc2c1	2.79%	
CCCCCCCCCCCCn1ccc(=N)cc1		11.2 µM (active)
CCc1noc(C)c1C(=O)OCC(=O)c1ccc(NC(=O)CC(C)C)cc1	-10.5%	
CCOc1ccc(-c2ccc(SCC(=O)N3CCOCC3)nn2)cc1	1.07%	

SMILES	activity change, negative = less growth	Potency
Cc1cc(C)cc(NC(=O)c2cccc(NC(=O)C3C4CC5OC(=O)C3C5C4)c2)c1 (stereo unspecified)	13.4%	
CSc1c(SCc2ccccc2)cnn(Cc2ccccc2)c1=O	8.78%	
COC1=CC(=O)OC(c2ccc(OC)cc2)C1 (stereo unspecified)	3.06%	
NNC(=O)C1CCCn2c1nc1sc3c(c1c2=O)CCCC3 (stereo unspecified)	12%	
O=C(COc1coc(CN2CCN(c3ccccc3F)CC2)cc1=O)N1CCc2ccccc21	-5.08%	
O=C(Nc1ccc(Br)cn1)c1ccc([N+](=O)[O-])o1		17.8 µM (active)
O=C(Nc1cccc2ccccc12)NC1CC1	-17%	
CCc1nc2c(OCCOc3ccccc3)cccn2c1N(C=O)Cc1ccc(OC)cc1	-28.1%	
CC(=O)NC(CC(=O)Nc1cccc(S(=O)(=O)N2CCCC2)c1)c1ccccc1 (stereo unspecified)	1.4%	
COc1ccc(C(CNC(=O)c2cc(S(=O)(=O)Nc3cccc(C)c3)ccc2C)N2CCCC2)cc1 (stereo unspecified)	-11%	
CCCCCCCCc1c(O)nc(-n2[nH]c(C)c(CCO)c2=O)[nH]c1=O	1.19%	
COc1ccc(CCN(C)C(=O)C23CC4CC(CC(Cl)(C4)C2)C3)cc1OC	10.3%	
Cc1cccc(C(=O)Nc2ccccc2-c2nnn(CC(=O)Nc3ccc4c(c3)OCCO4)n2)c1	-8.57%	
O=C(CN1CCc2cc3c(cc2C1)OCCCO3)Nc1ccccc1	4.55%	
O=S(=O)(c1ccc2c(c1)OCCO2)N1CCc2ccccc21	5.48%	
O=C(COc1ccccc1Cl)Nc1ccccc1C(=O)NC1CC1	6.03%	
CN(C)C(=O)c1cccc(-c2cnc3sc(NCc4ccc5c(c4)OCO5)nn23)c1	17.8%	
COc1ccc(C(C)NC(=O)C2CCCC2)cc1 (stereo unspecified)	16.1%	
COC(=O)/C=C\C(=O)Nc1cccc([N+](=O)[O-])c1		7.94 µM (active)
Cc1ccc(S(=O)Cc2ccc(C(=O)N3CCN(C4CCCCC4)CC3)o2)cc1 (stereo unspecified)	7.22%	
COP1(=O)C[C@@H](O)[C@@H](O)[C@@H](COCc2ccccc2)O1 (stereo partly specified)	0.0821%	
O=C(OCC(=O)N1CCN(c2ccccc2)CC1)c1ccc([N+](=O)[O-])s1		39.8 µM (active)
